Assay results as given in the supplement of paper PMC11732987, “Enantioselective OTUD7B fragment discovery through chemoproteomics screening and high-throughput optimisation” (Communications Chemistry, 2025).

Experiments:
Assay in all cases: log2 ratio of Biotin-Ahx-Ub-VS probe labelling (fragment/DMSO); higher = less target engagement (more negative = stronger competition), active = hit call of the paper (q ≤ 0.05, log2 ratio ≤ -1)
Settings in all cases: compound concentration: 200 uM; treatment time: 3 h
[1] = target: USP34 (UniProt Q70CQ2)
How it was run: (§1)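 Average log2 ratios of fragment over vehicle were obtained by unpaired t-test from global-median-normalised Spectronaut label-free quantities. Proteins with ≥2 unique peptides were included. HEK293T lysate (495 µg per sample) was treated in triplicate with fragment at 200 µM or vehicle for 3 h, then with Biotin-Ahx-Ub-VS at 0.5 µM final for 1 h, and labelled DUBs were NeutrAvidin-enriched and run by diaPASEF LC-MS/MS.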

[2] = target: T1, USP36 (UniProt Q9P275)
T1 sequence (whole entry): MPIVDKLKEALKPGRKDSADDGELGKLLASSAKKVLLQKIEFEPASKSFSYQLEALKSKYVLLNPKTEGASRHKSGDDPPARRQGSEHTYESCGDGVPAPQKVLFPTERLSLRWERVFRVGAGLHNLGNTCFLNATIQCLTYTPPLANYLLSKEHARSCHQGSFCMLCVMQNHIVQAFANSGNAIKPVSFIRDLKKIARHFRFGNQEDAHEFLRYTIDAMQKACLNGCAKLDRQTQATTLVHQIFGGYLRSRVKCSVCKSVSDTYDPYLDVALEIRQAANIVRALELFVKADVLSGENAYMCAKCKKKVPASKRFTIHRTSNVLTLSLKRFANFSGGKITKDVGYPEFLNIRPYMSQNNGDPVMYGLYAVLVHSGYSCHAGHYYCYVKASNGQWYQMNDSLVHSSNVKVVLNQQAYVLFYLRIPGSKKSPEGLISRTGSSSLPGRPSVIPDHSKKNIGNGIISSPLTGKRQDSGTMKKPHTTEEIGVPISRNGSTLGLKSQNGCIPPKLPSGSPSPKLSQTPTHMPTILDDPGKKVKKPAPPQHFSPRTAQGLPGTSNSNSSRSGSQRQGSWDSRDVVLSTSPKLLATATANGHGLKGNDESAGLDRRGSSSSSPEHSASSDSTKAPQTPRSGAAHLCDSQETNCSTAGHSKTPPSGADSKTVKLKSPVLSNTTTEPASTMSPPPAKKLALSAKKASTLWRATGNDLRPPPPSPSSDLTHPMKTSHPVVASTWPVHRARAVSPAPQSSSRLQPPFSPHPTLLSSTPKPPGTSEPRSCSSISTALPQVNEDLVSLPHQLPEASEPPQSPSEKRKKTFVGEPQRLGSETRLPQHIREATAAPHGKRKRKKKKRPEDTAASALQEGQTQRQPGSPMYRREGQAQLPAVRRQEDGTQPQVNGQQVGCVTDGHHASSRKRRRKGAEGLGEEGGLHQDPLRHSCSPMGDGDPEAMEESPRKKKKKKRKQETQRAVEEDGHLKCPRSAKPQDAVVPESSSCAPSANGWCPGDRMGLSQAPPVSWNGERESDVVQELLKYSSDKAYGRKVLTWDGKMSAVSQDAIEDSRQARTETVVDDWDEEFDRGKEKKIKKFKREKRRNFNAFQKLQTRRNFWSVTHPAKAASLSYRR
How it was run: as §1

[3] = target: T2, USP38 (UniProt Q8NB14)
T2 sequence (whole entry): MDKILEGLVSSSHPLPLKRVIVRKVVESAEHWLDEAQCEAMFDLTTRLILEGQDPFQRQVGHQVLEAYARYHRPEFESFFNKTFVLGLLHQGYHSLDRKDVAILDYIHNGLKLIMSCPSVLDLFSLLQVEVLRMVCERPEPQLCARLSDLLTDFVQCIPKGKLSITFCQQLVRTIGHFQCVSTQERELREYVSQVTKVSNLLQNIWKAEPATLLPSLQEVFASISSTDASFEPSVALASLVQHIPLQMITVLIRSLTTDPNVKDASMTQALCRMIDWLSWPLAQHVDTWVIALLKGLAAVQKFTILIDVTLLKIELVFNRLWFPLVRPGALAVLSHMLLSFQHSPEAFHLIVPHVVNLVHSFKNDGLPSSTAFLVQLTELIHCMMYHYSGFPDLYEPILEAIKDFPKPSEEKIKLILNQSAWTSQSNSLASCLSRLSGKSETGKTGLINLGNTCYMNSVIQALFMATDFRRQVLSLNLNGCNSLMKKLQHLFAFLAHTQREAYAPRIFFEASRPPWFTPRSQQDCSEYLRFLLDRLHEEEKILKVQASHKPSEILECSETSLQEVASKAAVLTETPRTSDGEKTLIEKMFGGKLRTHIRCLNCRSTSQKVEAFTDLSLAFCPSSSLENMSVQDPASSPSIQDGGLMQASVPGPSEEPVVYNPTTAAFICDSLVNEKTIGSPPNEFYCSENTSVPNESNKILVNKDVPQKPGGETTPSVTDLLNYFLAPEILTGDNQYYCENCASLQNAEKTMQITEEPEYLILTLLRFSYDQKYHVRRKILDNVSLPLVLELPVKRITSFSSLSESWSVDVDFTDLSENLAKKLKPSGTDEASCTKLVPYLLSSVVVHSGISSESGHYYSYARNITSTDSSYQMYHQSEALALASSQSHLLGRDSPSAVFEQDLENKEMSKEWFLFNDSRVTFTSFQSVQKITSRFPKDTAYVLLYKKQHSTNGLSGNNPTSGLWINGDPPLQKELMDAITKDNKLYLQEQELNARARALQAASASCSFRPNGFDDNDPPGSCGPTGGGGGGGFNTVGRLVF
How it was run: as §1

[4] = target: T3, USP39 (UniProt Q53GS9)
T3 sequence (whole entry): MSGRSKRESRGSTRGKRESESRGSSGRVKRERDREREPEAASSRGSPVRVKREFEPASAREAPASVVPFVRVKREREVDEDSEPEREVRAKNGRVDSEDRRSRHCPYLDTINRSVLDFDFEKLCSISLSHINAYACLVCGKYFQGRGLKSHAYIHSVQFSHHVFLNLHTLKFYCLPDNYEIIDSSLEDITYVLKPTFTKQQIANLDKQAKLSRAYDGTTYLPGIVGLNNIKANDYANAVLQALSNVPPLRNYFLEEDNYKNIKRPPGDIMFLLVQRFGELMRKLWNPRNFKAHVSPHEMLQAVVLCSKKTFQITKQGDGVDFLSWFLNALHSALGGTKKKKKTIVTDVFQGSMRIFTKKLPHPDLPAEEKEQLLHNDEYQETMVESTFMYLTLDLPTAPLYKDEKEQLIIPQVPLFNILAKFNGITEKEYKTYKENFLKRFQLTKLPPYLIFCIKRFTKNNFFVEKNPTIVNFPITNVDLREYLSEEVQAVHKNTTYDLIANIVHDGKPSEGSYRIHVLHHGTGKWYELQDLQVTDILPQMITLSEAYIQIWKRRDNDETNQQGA
How it was run: as §1

[5] = target: T4, USP4 (UniProt Q13107)
T4 sequence (whole entry): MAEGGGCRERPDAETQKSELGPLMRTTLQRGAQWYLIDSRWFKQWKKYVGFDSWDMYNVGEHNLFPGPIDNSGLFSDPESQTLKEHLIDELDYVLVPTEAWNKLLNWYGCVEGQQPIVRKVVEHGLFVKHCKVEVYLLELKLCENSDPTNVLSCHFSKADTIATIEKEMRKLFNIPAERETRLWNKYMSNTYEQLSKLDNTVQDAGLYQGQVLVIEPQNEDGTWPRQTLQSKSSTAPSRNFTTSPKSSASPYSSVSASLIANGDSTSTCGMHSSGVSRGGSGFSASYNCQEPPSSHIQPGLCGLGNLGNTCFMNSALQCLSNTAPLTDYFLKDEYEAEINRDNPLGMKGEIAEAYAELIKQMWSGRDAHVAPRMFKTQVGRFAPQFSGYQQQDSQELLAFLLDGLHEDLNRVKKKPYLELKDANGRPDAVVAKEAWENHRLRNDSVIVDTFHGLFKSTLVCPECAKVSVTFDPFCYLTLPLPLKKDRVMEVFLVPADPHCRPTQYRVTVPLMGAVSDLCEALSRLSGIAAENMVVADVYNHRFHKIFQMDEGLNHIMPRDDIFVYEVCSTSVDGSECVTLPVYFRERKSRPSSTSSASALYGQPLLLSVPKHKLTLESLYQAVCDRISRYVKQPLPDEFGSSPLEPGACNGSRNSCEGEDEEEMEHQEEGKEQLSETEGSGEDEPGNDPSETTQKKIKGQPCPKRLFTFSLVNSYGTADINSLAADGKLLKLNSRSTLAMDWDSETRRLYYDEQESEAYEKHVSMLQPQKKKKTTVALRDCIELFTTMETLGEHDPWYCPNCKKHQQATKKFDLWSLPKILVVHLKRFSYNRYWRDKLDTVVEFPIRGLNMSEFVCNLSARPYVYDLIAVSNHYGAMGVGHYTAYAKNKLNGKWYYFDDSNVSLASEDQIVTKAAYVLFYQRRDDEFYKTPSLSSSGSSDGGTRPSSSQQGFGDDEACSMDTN
How it was run: as §1

Measured: log2 ratio of Biotin-Ahx-Ub-VS probe labelling

Sequence of USP34 (Q70CQ2 whole entry, the tested form may be a part): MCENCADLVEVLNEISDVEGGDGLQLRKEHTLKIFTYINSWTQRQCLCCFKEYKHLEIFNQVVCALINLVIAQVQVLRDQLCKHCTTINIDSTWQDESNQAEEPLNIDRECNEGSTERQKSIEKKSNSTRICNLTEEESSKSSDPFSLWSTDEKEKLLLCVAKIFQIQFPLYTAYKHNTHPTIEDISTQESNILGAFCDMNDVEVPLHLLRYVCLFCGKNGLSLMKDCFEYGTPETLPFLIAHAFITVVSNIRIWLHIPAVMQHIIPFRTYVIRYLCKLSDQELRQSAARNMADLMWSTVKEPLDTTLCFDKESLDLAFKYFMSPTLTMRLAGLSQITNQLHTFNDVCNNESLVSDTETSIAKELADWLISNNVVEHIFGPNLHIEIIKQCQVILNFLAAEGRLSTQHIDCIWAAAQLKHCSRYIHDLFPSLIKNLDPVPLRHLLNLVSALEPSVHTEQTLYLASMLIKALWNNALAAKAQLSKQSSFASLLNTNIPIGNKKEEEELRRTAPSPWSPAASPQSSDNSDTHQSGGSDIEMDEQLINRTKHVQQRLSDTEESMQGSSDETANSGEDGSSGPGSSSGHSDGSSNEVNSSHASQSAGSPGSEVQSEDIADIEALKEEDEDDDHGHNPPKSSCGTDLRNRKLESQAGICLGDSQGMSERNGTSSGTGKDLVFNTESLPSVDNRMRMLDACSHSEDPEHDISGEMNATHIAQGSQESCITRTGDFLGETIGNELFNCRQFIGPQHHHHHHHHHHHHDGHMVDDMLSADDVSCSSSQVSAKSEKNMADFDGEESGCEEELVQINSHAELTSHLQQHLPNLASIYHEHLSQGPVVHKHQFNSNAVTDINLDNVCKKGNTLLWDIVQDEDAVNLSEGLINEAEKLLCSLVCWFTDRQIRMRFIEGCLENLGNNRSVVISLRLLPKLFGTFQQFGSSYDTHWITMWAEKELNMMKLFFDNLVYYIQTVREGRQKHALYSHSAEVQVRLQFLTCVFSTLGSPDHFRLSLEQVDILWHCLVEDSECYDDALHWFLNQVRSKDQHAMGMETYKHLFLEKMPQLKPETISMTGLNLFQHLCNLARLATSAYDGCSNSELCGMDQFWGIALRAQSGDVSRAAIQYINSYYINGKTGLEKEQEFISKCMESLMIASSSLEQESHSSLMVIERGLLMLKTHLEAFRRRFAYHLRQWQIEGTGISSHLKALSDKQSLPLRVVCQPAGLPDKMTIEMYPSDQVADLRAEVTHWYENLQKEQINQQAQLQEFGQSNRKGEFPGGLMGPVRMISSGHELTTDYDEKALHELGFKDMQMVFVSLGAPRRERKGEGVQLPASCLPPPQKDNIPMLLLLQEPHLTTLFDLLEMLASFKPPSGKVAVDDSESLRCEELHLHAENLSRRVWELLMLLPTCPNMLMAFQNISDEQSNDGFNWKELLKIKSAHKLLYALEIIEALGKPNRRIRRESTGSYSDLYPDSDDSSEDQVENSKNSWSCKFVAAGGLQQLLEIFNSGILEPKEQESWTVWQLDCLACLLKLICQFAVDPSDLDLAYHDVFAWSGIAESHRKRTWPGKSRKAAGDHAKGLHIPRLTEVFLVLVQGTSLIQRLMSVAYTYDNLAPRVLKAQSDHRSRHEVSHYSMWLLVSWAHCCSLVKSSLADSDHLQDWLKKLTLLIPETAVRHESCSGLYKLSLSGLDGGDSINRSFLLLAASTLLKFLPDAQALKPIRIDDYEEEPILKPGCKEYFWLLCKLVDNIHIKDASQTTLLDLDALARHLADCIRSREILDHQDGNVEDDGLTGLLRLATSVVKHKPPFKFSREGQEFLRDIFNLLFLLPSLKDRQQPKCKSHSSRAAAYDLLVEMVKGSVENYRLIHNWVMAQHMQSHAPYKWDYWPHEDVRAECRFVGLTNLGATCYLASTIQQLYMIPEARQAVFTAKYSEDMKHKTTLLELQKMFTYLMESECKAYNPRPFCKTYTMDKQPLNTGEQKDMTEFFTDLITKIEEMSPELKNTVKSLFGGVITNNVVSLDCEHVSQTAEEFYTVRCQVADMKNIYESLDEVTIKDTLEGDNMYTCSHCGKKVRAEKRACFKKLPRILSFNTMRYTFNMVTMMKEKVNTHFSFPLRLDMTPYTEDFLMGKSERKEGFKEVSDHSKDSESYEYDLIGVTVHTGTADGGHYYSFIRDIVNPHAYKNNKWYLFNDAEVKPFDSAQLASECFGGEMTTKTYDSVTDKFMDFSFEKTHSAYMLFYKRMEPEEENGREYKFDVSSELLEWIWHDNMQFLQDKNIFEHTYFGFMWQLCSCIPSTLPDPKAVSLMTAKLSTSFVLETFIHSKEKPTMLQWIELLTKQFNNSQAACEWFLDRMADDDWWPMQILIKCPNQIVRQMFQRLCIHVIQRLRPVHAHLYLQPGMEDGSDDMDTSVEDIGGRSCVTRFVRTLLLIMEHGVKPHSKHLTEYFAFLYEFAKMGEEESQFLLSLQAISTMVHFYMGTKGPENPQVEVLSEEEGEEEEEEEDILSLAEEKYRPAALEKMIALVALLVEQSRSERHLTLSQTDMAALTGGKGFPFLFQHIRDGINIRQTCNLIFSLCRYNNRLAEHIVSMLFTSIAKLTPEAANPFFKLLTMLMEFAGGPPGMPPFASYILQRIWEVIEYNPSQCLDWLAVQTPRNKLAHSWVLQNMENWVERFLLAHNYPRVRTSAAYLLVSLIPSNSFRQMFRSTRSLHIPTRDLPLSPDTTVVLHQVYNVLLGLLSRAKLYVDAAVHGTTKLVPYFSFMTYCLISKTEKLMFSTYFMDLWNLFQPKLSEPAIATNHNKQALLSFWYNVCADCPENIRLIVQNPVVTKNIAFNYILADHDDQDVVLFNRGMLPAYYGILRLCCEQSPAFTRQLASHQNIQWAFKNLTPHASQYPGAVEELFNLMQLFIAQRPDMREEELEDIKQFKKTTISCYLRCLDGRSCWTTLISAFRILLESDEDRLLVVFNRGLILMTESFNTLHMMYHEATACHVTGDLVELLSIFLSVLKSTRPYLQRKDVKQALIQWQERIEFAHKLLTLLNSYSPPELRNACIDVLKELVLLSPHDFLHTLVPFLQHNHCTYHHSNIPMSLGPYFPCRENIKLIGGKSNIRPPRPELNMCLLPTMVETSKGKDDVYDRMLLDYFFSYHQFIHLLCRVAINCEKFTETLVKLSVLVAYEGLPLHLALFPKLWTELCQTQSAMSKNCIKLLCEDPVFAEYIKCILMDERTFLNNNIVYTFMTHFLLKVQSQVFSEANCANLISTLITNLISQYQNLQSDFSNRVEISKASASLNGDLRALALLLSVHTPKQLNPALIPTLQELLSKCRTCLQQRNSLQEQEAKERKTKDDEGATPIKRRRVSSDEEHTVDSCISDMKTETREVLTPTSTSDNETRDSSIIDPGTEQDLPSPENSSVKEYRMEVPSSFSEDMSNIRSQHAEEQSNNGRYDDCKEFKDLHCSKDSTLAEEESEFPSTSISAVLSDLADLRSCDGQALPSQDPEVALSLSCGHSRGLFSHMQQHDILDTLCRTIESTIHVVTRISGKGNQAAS

O=C(CCl)N1CCCC1c1ccsc1 (stereo not given)
inactive: [1] -0.191 | [2] -0.111 | [3] -0.0937 | [4] -0.0825 | [5] -0.821
